Data as given in PubChem BioAssay (NCATS).
Results filed as inconclusive are left out. Activity calls are given as the source filed them. Unless noted, the call rests on the fitted dose curve.

Tests used:
[1] = qHTS for Inhibitors of the Functional Ribonucleoprotein Complex (vRNP) of Lassa (LASV) Arenavirus: LASV Primary Screen - GLuc reporter signal (AID 1347082; calls by dose curve; tested in HEK293 reporter line; further: nearly all actives have a fitted effect of over 60% in size)
[2] = qHTS for Inhibitors of the Functional Ribonucleoprotein Complex (vRNP) of Lassa (LASV) Arenavirus: Viability assay - alamar blue signal for LASV Primary Screen (AID 1347083; calls by dose curve; tested in HEK293 reporter line; further: nearly all actives have a fitted effect of over 80% in size)
[3] = qHTS for Inhibitors of the Functional Ribonucleoprotein Complex (vRNP) of Lymphocytic Choriomeningitis Arenaviruses (LCMV): Viability assay - alamar blue signal for LCMV Primary Screen (AID 1347085; calls by dose curve; tested in HEK293 reporter line; further: nearly all actives have a fitted effect of over 80% in size)
[4] = biological target: Nucleoprotein (Lymphocytic choriomeningitis virus (strain Armstrong)) (UniProt P09992); assay: qHTS for Inhibitors of the Functional Ribonucleoprotein Complex (vRNP) of Lymphocytic Choriomeningitis Arenaviruses (LCMV): LCMV Primary Screen - GLuc reporter signal (AID 1347086); further: nearly all actives have a fitted effect of over 70% in size
Nucleoprotein (Lymphocytic choriomeningitis virus (strain Armstrong)), sequence (P09992 whole entry, looked up): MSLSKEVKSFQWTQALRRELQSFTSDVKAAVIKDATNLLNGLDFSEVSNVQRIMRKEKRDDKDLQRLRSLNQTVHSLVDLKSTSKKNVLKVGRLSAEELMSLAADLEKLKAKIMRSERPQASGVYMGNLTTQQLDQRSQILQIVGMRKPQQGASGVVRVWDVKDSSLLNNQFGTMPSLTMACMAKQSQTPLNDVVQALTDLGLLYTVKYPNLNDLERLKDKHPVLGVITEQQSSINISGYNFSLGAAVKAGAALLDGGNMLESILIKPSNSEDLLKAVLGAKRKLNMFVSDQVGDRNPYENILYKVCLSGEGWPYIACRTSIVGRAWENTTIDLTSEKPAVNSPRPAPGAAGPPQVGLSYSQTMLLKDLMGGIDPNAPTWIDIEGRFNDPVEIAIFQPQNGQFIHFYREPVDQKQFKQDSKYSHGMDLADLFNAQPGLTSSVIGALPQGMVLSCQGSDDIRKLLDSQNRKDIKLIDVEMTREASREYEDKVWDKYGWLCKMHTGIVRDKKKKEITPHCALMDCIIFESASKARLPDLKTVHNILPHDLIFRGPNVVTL

Measured: Potency
Potency means the concentration at half of the fitted maximal effect.

C/C=C(/C)C(=O)O[C@H]1CC(C)=CC(=O)[C@@]2(C)CC[C@@](O)(C(C)C)[C@H]12
inactive: [1] | [2] | [3] | [4]

CCCCCCCCCCCCCC/C(C(=O)O)=C(\C)C(=O)O
inactive: [1] | [2] | [3] | [4]

CC(=O)Oc1ccc2c(=O)c(-c3ccccc3)c(C)oc2c1
inactive: [1] | [2] | [3] | [4]

CCC(=O)Nc1ccccc1
inactive: [1] | [2] | [3] | [4]

C[C@H]1C[C@H]2[C@@H]3CCC4=CC(=O)C=C[C@]4(C)[C@@H]3C(=O)C[C@]2(C)[C@@]1(O)C(=O)CO
inactive: [1] | [2] | [3] | [4]

COc1cc(-c2oc3cc(O)cc(O)c3c(=O)c2O[C@@H]2O[C@H](CO)[C@@H](O)[C@H](O)[C@H]2O)cc(OC)c1O
inactive: [1] | [2] | [3] | [4]

C=C1CCC(OC(C)=O)C2(C)CCC3C(C)C(=O)OC3C12O (stereo not given)
inactive: [1] | [2] | [3] | [4]

FC(F)c1nc2ccccc2n1-c1nc(N2CCOCC2)nc(N2CCOCC2)n1
active: [1] 8.63 µM | [2] 3060 nM | [3] 13.7 µM | [4] 19.3 µM

COc1c2ccoc2nc2c(OC)c(OCC(OC(C)=O)C(C)(C)O)ccc12 (stereo not given)
inactive: [1] | [2] | [3] | [4]

CSCCCN=C=S
inactive: [1] | [2] | [3] | [4]

CC(=O)c1ccc(-c2cccs2)s1
inactive: [1] | [2] | [3] | [4]

CC[C@H]1O[C@]2(CC[C@@H]1C)C[C@@H]1C[C@@H](C/C=C(\C)C[C@@H](C)/C=C/C=C3\CO[C@@H]4[C@H](O)C(C)=C[C@@H](C(=O)O1)[C@]34O)O2
inactive: [1] | [2] | [3] | [4]

CC(C)c1noc(N2CCC(COc3ccc(-c4ccc(S(C)(=O)=O)cc4)nc3)CC2)n1
inactive: [1] | [2] | [3] | [4]

CCC/C=C/CO
inactive: [1] | [2] | [3] | [4]

C=C[C@](C)(O)CC[C@@H]1[C@@]2(C)CCCC(C)(C)[C@@H]2CC[C@@]1(C)O
inactive: [1] | [2] | [3] | [4]

O=C(O)[C@H]1NC[C@H]2C[C@H]21
inactive: [1] | [2] | [3] | [4]

O=c1cc(CCc2ccccc2)oc2cccc(O)c12
inactive: [1] | [2] | [3] | [4]

CS(=O)(=O)N1CCN(Cc2cc3nc(-c4cccc5[nH]ncc45)nc(N4CCOCC4)c3s2)CC1
active: [1] 1.72 µM | [2] 968 nM | [3] 1.22 µM | [4] 1.37 µM

O=C(/C=C/c1ccccc1)OC/C=C/c1ccccc1
inactive: [1] | [2] | [3] | [4]

CCN1C[C@]2(C)CCC(OC)[C@@]34C5C[C@@H]6CC[C@@](O)(C5C(=O)O6)[C@@H](C(O)C23)[C@@H]14 (stereo not given in full)
inactive: [1] | [2] | [3] | [4]

CCC[C@H]1C[C@H](C(=O)N[C@@H]([C@@H]2O[C@@H](SC)[C@@H](O)[C@@H](O)[C@@H]2O)[C@H](C)Cl)N(C)C1
inactive: [1] | [2] | [3] | [4]

O=C(NC[C@H](O)c1ccccc1)c1ccccc1
inactive: [1] | [2] | [3] | [4]

Cc1ccc2ccccc2n1
inactive: [1] | [2] | [3] | [4]

COc1cc(/C=C/c2ccc(O)cc2)cc(OC)c1
inactive: [1] | [2] | [3] | [4]

CCCC(=O)OCCC(C)CCC=C(C)C (stereo not given)
inactive: [1] | [2] | [3] | [4]

CC(C)=CCC/C(C)=C/C(=O)O
inactive: [1] | [2] | [3] | [4]

C[C@@H]1[C@H]2[C@@H](O[C@@H]3O[C@H](CO)[C@@H](O)[C@H](O)[C@H]3O)OC=C(C(=O)O)[C@H]2C[C@@H]1O
inactive: [1] | [2] | [3] | [4]

CC1OCCC1=O (stereo not given)
inactive: [1] | [2] | [3] | [4]

CC(=O)O[C@H]1C2[C@@H](OC(=O)Cc3ccccc3)[C@@H](C)C[C@]2(OC(C)=O)C(=O)/C(C)=C/[C@@H]2[C@H](CC[C@@]13CO3)C2(C)C (stereo not given in full)
inactive: [1] | [2] | [3] | [4]

CCOC(=O)CC(C)C
inactive: [1] | [2] | [3] | [4]

C/C(=C/CCC(C)[C@H]1CC[C@@]2(C)C3=C(CC[C@]12C)[C@@]1(C)CCC(=O)C(C)(C)[C@@H]1CC3)C(=O)O (stereo not given in full)
inactive: [1] | [2] | [3] | [4]

CC(C)=CCc1c(O)cc2c(c1O)C(=O)CC(c1ccccc1)O2 (stereo not given)
inactive: [1] | [2] | [3] | [4]

CC(C)(O)CC[C@H](OC(=O)c1ccccc1)[C@](C)(O)[C@H]1CC[C@@]2(O)C3=CC(=O)[C@@H]4C[C@@H](O)[C@H](O)C[C@]4(C)C3CC[C@]12C (stereo not given in full)
inactive: [1] | [2] | [3] | [4]

CC(C)=C[C@H]1C[C@H](C)[C@H]2CC[C@H](C)c3c(O[C@@H]4OC[C@@H](O)[C@H](O)C4O)c(O)c(C)c1c32 (stereo not given in full)
inactive: [1] | [2] | [3] | [4]

C[C@@H]1C(=O)O[C@H]2[C@H]1CC[C@@]1(C)C(=O)C=C[C@@](C)(O)[C@H]21
inactive: [1] | [2] | [3] | [4]

CC(=O)OCC(=O)[C@@]1(O)CC[C@H]2[C@@H]3CCC4=CC(=O)CC[C@]4(C)[C@@H]3C(=O)C[C@@]21C
inactive: [1] | [2] | [3] | [4]

COc1ccc(CCC(=O)O)cc1
inactive: [1] | [2] | [3] | [4]

O=C(O)CCc1ccccc1
inactive: [1] | [2] | [3] | [4]

CC(C)CNC(=O)/C=C/C=C/c1ccc2c(c1)OCO2
inactive: [1] | [2] | [3] | [4]

C/C(=C\COc1c2ccoc2cc2oc(=O)ccc12)CCC(O)C(C)(C)O (stereo not given)
inactive: [1] | [2] | [3] | [4]

NC(=O)NCCCC(=O)O
inactive: [1] | [2] | [3] | [4]

CC1(C)Oc2ccc3ccc(=O)oc3c2C[C@H]1O[C@@H]1O[C@H](CO)[C@@H](O)[C@H](O)[C@H]1O
inactive: [1] | [2] | [3] | [4]

Oc1cc(O)cc(C=Cc2ccc(O)c(O)c2)c1
inactive: [1] | [2] | [3] | [4]

CCC(C)(C)O
inactive: [1] | [2] | [3] | [4]

CCOC(=O)[C@H]1O[C@H]1C(=O)N[C@@H](CC(C)C)C(=O)NCCC(C)C
inactive: [1] | [2] | [3] | [4]

C[C@]12C[C@H](O)CC(CO)(CO)C1[C@H](O)C[C@@]13CC4[C@@H](CC12)[C@@]4(C)C3 (stereo not given in full)
inactive: [1] | [2] | [3] | [4]

CC(C)CC[C@@H](O)[C@](C)(O)C1CC[C@@]2(O)C3=CC(=O)[C@@H]4C[C@@H](O)[C@@H](O)C[C@]4(C)C3CC[C@]12C (stereo not given in full)
inactive: [1] | [2] | [3] | [4]

CC(C)=CCOc1c2ccoc2c(OCC=C(C)C)c2oc(=O)ccc12
inactive: [1] | [2] | [3] | [4]

COc1ccc2c(c1)CC1c3c(cc4c(c3-2)OCO4)CC[N+]1(C)[O-] (stereo not given)
inactive: [1] | [2] | [3] | [4]

CC(=NNC(=S)N1CCC1)c1ccccn1
active: [1] 0.0273 µM | [2] 43.2 nM | [3] 0.0385 µM | [4] 0.0243 µM

CC(=O)[C@@]1(O)CCC2C3CC[C@H]4C[C@@H](O)CC[C@]4(C)C3CC[C@@]21C (stereo not given in full)
inactive: [1] | [2] | [3] | [4]

CCOC(=O)[C@H](CCc1ccccc1)N[C@@H](C)C(=O)N1CCCC1C(=O)O (stereo not given in full)
inactive: [1] | [2] | [3] | [4]

CNCCO
inactive: [1] | [2] | [3] | [4]

CC(=O)O[C@]1(C(C)=O)CC[C@@H]2[C@@H]3C[C@H](C)C4=CC(=O)CC[C@]4(C)[C@H]3CC[C@@]21C
inactive: [1] | [2] | [3] | [4]

O=C(O)C1=CO[C@@H](O[C@@H]2O[C@H](CO)[C@H](O)[C@H](O)[C@H]2O)[C@@H]2C(CO)=CC[C@H]12
inactive: [1] | [2] | [3] | [4]

CCC(C)C(=O)OCCc1ccccc1 (stereo not given)
inactive: [1] | [2] | [3] | [4]

O=c1c(O)c(-c2ccc(O[C@@H]3O[C@H](CO)[C@@H](O)[C@H](O)[C@H]3O)c(O)c2)oc2cc(O)cc(O)c12
inactive: [1] | [2] | [3] | [4]

Cc1ncsc1CCO
inactive: [1] | [2] | [3] | [4]

C/C=C(/C)C(=O)O[C@@H]([C@H](O)c1cc2ccc(=O)oc2cc1OC)C(C)(C)O[C@@H]1O[C@H](CO)[C@@H](O)[C@H](O)[C@H]1O
inactive: [1] | [2] | [3] | [4]

CCCC1CCCC(=O)O1 (stereo not given)
inactive: [1] | [2] | [3] | [4]
